Results filed as inconclusive are left out. Entries that show only a call come without a potency. The source made the active and inactive calls. Calls come from the whole dose curve; as a rule, active = well fitted inhibition curve with a large enough effect; inconclusive = small, poorly fitted or top-dose-only effect; inactive = flat fitted curve, though single readings scatter.
molecular target: Calcium and integrin-binding protein 1 (Homo sapiens) (UniProt Q99828); assay: Primary qHTS for Identification of Calcium Integrin Binding Protein 1 (CIB1) Competitor (AID 1508620); conditions: CIB1-GST / FITC-alphaIIb peptide fluorescence polarization; series mostly up to 114 µM; note: top concentration of the series differs between compounds
In short: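 Fluorescence polarization competition: GST-tagged CIB1 (1 uM final) preincubated with compound 15 min at room temperature, then FITC-labelled alphaIIb peptide (100 nM final) added. After 15 min at room temperature, polarization read at Ex 480/Em 540.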

Chain of Calcium and integrin-binding protein 1 (Homo sapiens) (Q99828 whole entry, looked up): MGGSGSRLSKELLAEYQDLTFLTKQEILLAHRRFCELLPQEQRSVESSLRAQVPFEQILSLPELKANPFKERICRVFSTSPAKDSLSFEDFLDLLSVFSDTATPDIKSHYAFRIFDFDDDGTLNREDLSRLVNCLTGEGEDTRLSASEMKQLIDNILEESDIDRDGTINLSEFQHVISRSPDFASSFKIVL

SMILES | Potency
Cc1cnc(-c2ccccc2C(C)C)nc1NCc1ccc(-c2cccnc2)cc1 | inactive
N=c1c2c(ncn1-c1ccccc1)Oc1ccc3ccccc3c1C2c1ccc2c(c1)OCCO2 (stereo not given) | inactive
NC(=O)C1CCN(c2nc(-c3ccc(C(F)(F)F)cc3)cs2)CC1 | inactive
COc1ccc(C2Nc3ccccc3C(=O)N2Cc2ccccc2)cc1OCc1ccc(NC(C)=O)cc1 (stereo not given) | inactive
N#Cc1ccc(-c2ccc(NC(=O)c3cccs3)cn2)cc1 | inactive
Cc1cc2c(s1)c1cnn(Cc3ccccc3Cl)c(=O)c1n2C | inactive
CCOC(=O)c1ccc(-c2ccc3ncnc(N(C)Cc4ccc(C)o4)c3c2)o1 | inactive
COC(=O)C1CCN(C(=O)c2ccc3c(c2)ncn3-c2cccc(C)c2)CC1 | inactive
CSc1ccccc1-c1ncc(C)c(NCc2ccc(-c3cccnc3)cc2)n1 | inactive
COc1ccc(S(=O)(=O)N2CCN(C(=O)C3COc4ccccc4O3)CC2)cc1 (stereo not given) | inactive
Cc1nc(CCNc2ncnc3ccc(-c4ccc5c(c4)OCO5)cc23)cs1 | inactive
Cc1cc2c(s1)c1cnn(Cc3cccc(C(F)(F)F)c3F)c(=O)c1n2C | inactive
Cc1ccc(OCCn2c(CCNC(=O)c3cccs3)nc3ccccc32)cc1 | inactive
CN(Cc1cncn1C)c1ncnc2ccc(-c3ccc4c(c3)OCO4)cc12 | inactive
CCOC(=O)c1[nH]c2c(c1C)C(=O)CCC2 | inactive
O=C(NCCc1ccc2c(c1)OCO2)c1cc2sccc2[nH]1 | inactive
N#Cc1ccccc1CNc1nc2ncc(Br)cc2[nH]1 | inactive
Cn1nnnc1Sc1ncnc2scc(-c3cccc(F)c3)c12 | inactive
Cc1ccc(OCCn2c(CCNC(=O)c3ccc(C)cc3)nc3ccccc32)cc1 | inactive
NC(=O)C1CCN(c2nc(-c3ccc(Cl)cc3)cs2)CC1 | inactive

SMILES | Potency
O=C(Cn1nc(-c2ccc(C(F)(F)F)cc2)ccc1=O)NCCc1ccccc1 | inactive
O=C(OCC#CCSc1nnc(-c2cccc3ccccc23)o1)c1cc2ccccc2o1 | inactive
Cc1cc(NS(=O)(=O)c2ccc(NC(=O)Cc3ccc(C)c(C)c3)cc2)no1 | inactive
Cc1ccc(OCCn2c(CCNC(=O)c3ccccc3C(F)(F)F)nc3ccccc32)cc1 | inactive
COc1ccc(-c2nnc(NC(=O)Nc3ccc4ccccc4c3)s2)cc1OC | inactive
CCC(=O)NC(c1cc(Cl)c2cccnc2c1O)C1CC1 (stereo not given) | inactive
COc1ccc(C2Nc3ccccc3C(=O)N2Cc2ccc(C(F)(F)F)cc2)cc1COc1ccc(NC(C)=O)cc1 (stereo not given) | inactive
Cc1ccc(OCCn2c(CCNC(=O)c3cccc(C#N)c3)nc3ccccc32)cc1 | inactive
N#Cc1nc(Nc2cc(F)cc(F)c2)c2ncn(CCCN3CCCC3)c2n1 | inactive
Nc1c(-c2ccccc2)cc[nH]c1=O | inactive
Cc1ccc(OCCn2c(CCNC(=O)/C=C/c3cccc(Br)c3)nc3ccccc32)cc1 | inactive
O=C1CCCC2=C1C(c1[nH]ncc1Cl)NC(=NCc1cccs1)N2 (stereo not given) | inactive
Cc1cc(C)nc(NC(=S)N2CCN(c3cncnc3)CC2)c1 | inactive
CN(C)CCCNC(=O)c1ccc(-c2cnc3c(O)ccc(C(=O)O)c3c2)cc1 | inactive
Cc1ccnc(NCc2ccc(O)c3ncccc23)c1 | inactive
O=C1CCc2cc(S(=O)(=O)Nc3ccc4c(c3)OCCO4)ccc2N1 | inactive
N#Cc1ccccc1-c1csc(N2CCC(C(N)=O)CC2)n1 | inactive
Cc1cc(C)nc(NC(=S)N2CCN(S(=O)(=O)c3cccc(C(F)(F)F)c3)CC2)c1 | inactive
Cc1nc(SCC(=O)c2ccc(F)cc2)n[nH]1 | inactive
N#Cc1nc(Nc2ccccc2)nc(NC2CCCCC2)n1 | inactive

Reference: PubChem BioAssay (NCATS)
